Activity calls are given as the source filed them. Unless noted, how the calls were made is not given here.
Assays:
[1] = test system: XIP peptide (Xip251-270) binding; test: XIP fragment 251-270 binding compounds – biochemical, small-molecule microarray, fluorescence 635/667 nm, 0.1 µg/mL protein, primary screen (AID 1182); details: fluorescent protein binding, 635 nm, higher = more signal, called active from +8 up or from −8 down
XIP peptide (Xip251-270) = test: compounds binding XIP fragment 251-270 – biochemical, small-molecule microarray, fluorescence 635/667 nm, 0.5 µg/mL protein, primary screen (AID 1183); details: fluorescence 635 nm, higher = more signal
[2] = blood-stage malaria parasite viability loss – strain 3D7, DAPI fluorescence, 100 nL, primary screen (AID 1184);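 further: parasites grown inside human red blood cells in medium with human serum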; details: P. falciparum 3D7 growth, 3 d, higher = more signal
[3] = target: Homeobox protein Hox-A13 (Mus musculus) (UniProt Q62424); test: disruptors of Hoxa13 oligonucleotide interaction – biochemical, fluorescence polarization, labeled oligonucleotide, primary screen (AID 1185); details: Hoxa13:DNA binding, 15 min, higher = more signal, called active from +8 up or from −8 down
Homeobox protein Hox-A13 (Mus musculus), sequence (Q62424 whole entry, looked up): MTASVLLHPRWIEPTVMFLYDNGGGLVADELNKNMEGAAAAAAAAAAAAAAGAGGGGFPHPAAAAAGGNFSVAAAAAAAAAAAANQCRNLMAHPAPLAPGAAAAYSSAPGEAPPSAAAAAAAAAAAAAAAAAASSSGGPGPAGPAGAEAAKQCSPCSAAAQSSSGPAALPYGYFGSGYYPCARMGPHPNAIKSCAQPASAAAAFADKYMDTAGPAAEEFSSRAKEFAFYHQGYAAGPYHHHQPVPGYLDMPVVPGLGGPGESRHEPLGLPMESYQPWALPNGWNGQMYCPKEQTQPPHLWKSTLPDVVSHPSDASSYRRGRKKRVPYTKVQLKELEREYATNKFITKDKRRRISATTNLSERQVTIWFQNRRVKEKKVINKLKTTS

[4] = blockers of DNA damage checkpoint Chk1 activation – imaging, HeLa, hydroxyurea, phospho-Chk1 antibody, percent positive cells, primary screen (AID 1186); details: hydroxyurea-induced phospho-Chk1 immunofluorescence imaging, higher = more signal
[5] = blockers of DNA damage checkpoint Chk1 activation – imaging, HeLa, hydroxyurea, phospho-Chk1 nuclear intensity, primary screen (AID 1187); details: hydroxyurea-induced phospho-Chk1 immunofluorescence imaging, higher = more signal

SMILES	composite z-score [1]	composite z-score (XIP peptide (Xip251-270))	z-score [2]	z-score [3]	z-score [4]	z-score [5]
COc1ccc([Si](C)(C)[C@H]2[C@H](CC(=O)N3CCC[C@H]3CO)O[C@@]3(C(=O)N(c4ccccc4)c4ccccc43)[C@@H]2C)cc1	0.511 (inactive)	0.531	-0.887	-3.87 (inactive)	-1.18 (inactive)	-0.219 (inactive)
CCN(CC)c1ccc(N2CC=CC34O[C@@H]5/C=C\CCCOC(=O)C5[C@H]3C(=O)N(CCCO)[C@@H]4C2=O)cc1 (stereo partly drawn)	0.828 (inactive)	0.828	0.404	-6.09 (inactive)	-0.343 (inactive)	0.121 (inactive)
COc1ccc(C#Cc2ccc3c(c2)[C@]2(C(=O)N3)[C@H](c3ccc(OCCO)cc3)N3[C@H](c4ccccc4)[C@H](c4ccccc4)OC(=O)[C@H]3[C@@H]2C(=O)Nc2nc3ccccc3s2)cc1	0.353 (inactive)	0.522	-1.3	3.34 (inactive)	0.141 (inactive)	0.315 (inactive)
C=CC[C@@]1(C(=O)NCc2ccccc2)N=C(c2ccc(OCCCO)cc2)O[C@@H]1c1ccccc1CN=[N+]=[N-]	-0.0368 (inactive)	0.496	-2.28	-10.5 (active)	0.168 (inactive)	0.43 (inactive)
COC(=O)[C@@]1(Cc2ccc(F)cc2)[C@H]2c3cc(C(=O)N4CCCC4)n(Cc4ccc(Cl)c(C(F)(F)F)c4)c3C[C@H]2CN1C(=O)c1ccccc1	0.15 (inactive)	0.625	-1.45	-2.22 (inactive)	0.612 (inactive)	-0.126 (inactive)
O=C1O[C@H](c2ccccc2)[C@H](c2ccccc2)N2[C@H]1[C@@H](C(=O)Nc1nc3ccccc3s1)[C@]1(C(=O)Nc3ccc(C#CC4=CCCCC4)cc31)[C@H]2c1ccc(OCCO)cc1	-0.172 (inactive)	0.656	-0.985	-11.7 (active)	0.0032 (inactive)	-0.515 (inactive)
O=C1C2C=CC(C(O)c3ccc(Br)cc3)N(n3cnnc3)C2C(=O)N1Cc1ccccc1 (stereo not drawn)	0.568 (inactive)	0.76	-0.084	0.314 (inactive)	-0.47 (inactive)	-0.618 (inactive)
COc1ccc([Si](C)(C)[C@H]2[C@H](CC(=O)N3Cc4ccccc4C[C@H]3CO)O[C@@]3(C(=O)N(Cc4cccc(I)c4)c4ccccc43)[C@@H]2C)cc1	-0.276 (inactive)	0.287	-2.37	-2.66 (inactive)	-1.22 (inactive)	-0.541 (inactive)
O=S(=O)(NCCCO)c1ccc(Br)cc1	-0.2 (inactive)	0.0425	0.327	0.533 (inactive)	-0.868 (inactive)	-0.953 (inactive)
COCCOC(=O)N1C(=O)[C@@]2(c3cc(C#Cc4ccc(OC)cc4)ccc31)[C@H](c1ccc(O)cc1)N1[C@H](c3ccccc3)[C@H](c3ccccc3)OC(=O)[C@H]1[C@@H]2C(=O)N1CCN(c2ncccn2)CC1	0.164 (inactive)	0.596	-1.86	-0.821 (inactive)	0.187 (inactive)	0.302 (inactive)
CN(C)CCCC[C@@H]1NC(=O)[C@H]2C[C@@H](C(=O)NCCCCCNC(=O)CS)[C@@H](c3ccc(O)cc3)N2C1=O	-0.276 (inactive)	0.903	-0.282	-2.09 (inactive)	0.358 (inactive)	0.155 (inactive)
COc1ccc(CCNC(=O)[C@@]2(C)c3ccccc3C(=O)N(Cc3ccccc3)[C@H]2c2ccc(CO)cc2)cc1	1.12 (inactive)	0.859	-1.93	-4.95 (inactive)	-0.281 (inactive)	-0.173 (inactive)
C=CCC(OC(C)=O)[C@@H]1[C@@H](N(Cc2ccc(-c3ccccc3)cc2)C(=O)c2ccc(C)cc2)c2cc(OCCCO)ccc2N1C(=O)Cc1ccc(OC)cc1 (stereo partly drawn)	0.0129 (inactive)	0.703	-1.18	-0.664 (inactive)	-0.793 (inactive)	-0.677 (inactive)
[N-]=[N+]=NCc1ccccc1[C@H]1OC(c2ccc(OCCCO)cc2)=N[C@@]1(Cc1ccccc1)C(=O)NCC(O)CO (stereo partly drawn)	0.701 (inactive)	0.306	-2.48	-3.47 (inactive)	0.105 (inactive)	0.231 (inactive)
COC(=O)[C@@]1(Cc2ccc(OC)cc2)[C@H]2c3cc(C(=O)N(C)C)n(Cc4ccc(OC)c(OC)c4)c3C[C@H]2CN1C(=O)c1ccccc1	0.811 (inactive)	0.696	-1.47	-4.3 (inactive)	-0.225 (inactive)	0.305 (inactive)
C=CCCN(CC#C[C@H]1Oc2ccccc2S(=O)(=O)N2CCC[C@@H]12)S(=O)(=O)c1ccc(C)cc1	-0.183 (inactive)	-0.0455	-1.53	-2.47 (inactive)	0.508 (inactive)	0.431 (inactive)
[N-]=[N+]=NCc1ccccc1[C@@H]1OC(c2ccc(OCCCO)cc2)=N[C@]1(Cc1ccccc1N=[N+]=[N-])C(N)=O	0.411 (inactive)	0.785	-1.63	-3.75 (inactive)	0.135 (inactive)	0.278 (inactive)

SMILES	composite z-score [1]	composite z-score (XIP peptide (Xip251-270))	z-score [2]	z-score [3]	z-score [4]	z-score [5]
O=C1OCCC/C=C\[C@H]2OC34C=CCN(Cn5nnc6ccccc65)C(=O)[C@H]3N(CCCO)C(=O)[C@@H]4C12 (stereo partly drawn)	-0.021 (inactive)	0.652	-0.0008	-4.13 (inactive)	0.472 (inactive)	-0.103 (inactive)
O=C1O[C@@H](c2ccccc2)[C@@H](c2ccccc2)N2[C@@H](c3ccccc3OCCO)[C@]3(C(=O)Nc4ccc(C#CC5(O)CCCCCC5)cc43)[C@@H](C(=O)NC[C@H](O)c3ccccc3)[C@H]12	0.487 (inactive)	0.76	-1.96	-2.71 (inactive)	-0.213 (inactive)	0.0361 (inactive)
CC(C)NC(=O)[C@@H]1c2ccccc2C(=O)N(C2CCCCC2)[C@H]1c1ccc(CO)cc1	0.457 (inactive)	0.254	-0.361	-2.65 (inactive)	-0.0625 (inactive)	-0.237 (inactive)
CC(C)(C)OC(=O)CC[C@@]1(C(N)=O)N=C(c2ccc(OCCCO)cc2)O[C@@H]1c1ccccc1N=[N+]=[N-]	0.0344 (inactive)	0.839	-0.338	-6.23 (inactive)	-0.244 (inactive)	-0.0977 (inactive)
COc1c(C)cc(-c2cc3c(c(-c4ccccc4)n2)[Si](C(C)C)(C(C)C)O[C@H]3c2ccccc2)cc1C	0.648 (inactive)	-0.029	-2.88	-0.742 (inactive)	-0.59 (inactive)	-0.492 (inactive)
COCCn1c(C(=O)N(C)C)cc2c1C[C@H]1CN(C(=O)c3ccccc3)[C@@](Cc3ccc(F)cc3)(C(=O)OC)[C@@H]21	0.112 (inactive)	0.0743	-0.292	-4.93 (inactive)	0.562 (inactive)	0.478 (inactive)
O=C1C[C@@](C(=O)O)(c2ccc([N+](=O)[O-])cc2)[C@@H](c2ccc(CO)cc2I)N1CC12CC3CC(CC(C3)C1)C2	0.862 (inactive)	0.771	-1.92	-5.13 (inactive)	0.288 (inactive)	0.285 (inactive)
O=C1O[C@H](c2ccccc2)[C@H](c2ccccc2)N2[C@H]1[C@@H](C(=O)NC[C@H](O)c1ccccc1)[C@]1(C(=O)Nc3ccc(C#CC4=CCCCC4)cc31)[C@H]2c1ccc(O)cc1	0.447 (inactive)	0.766	-1.53	0.685 (inactive)	0.577 (inactive)	1.25 (inactive)
O=C1O[C@@H](c2ccccc2)[C@@H](c2ccccc2)N2[C@@H](c3ccc(O)cc3)[C@]3(C(=O)Nc4ccccc43)[C@@H](C(=O)N3CCCCCCC3)[C@H]12	3.19 (inactive)	0.862	-1.54	3.1 (inactive)	0.242 (inactive)	0.883 (inactive)
Cc1cc(C)c(C(O)C2C=CC3C(=O)NC(=O)C3N2Nc2ccccn2)c(C)c1 (stereo not drawn)	0.702 (inactive)	0.103	-0.261	-3.34 (inactive)	0.321 (inactive)	-0.0098 (inactive)
CCN(CC)c1ccc(N2CC=CC34O[C@@H]5/C=C\CCC(C)OC(=O)C5[C@H]3C(=O)N(CCCCCCO)[C@@H]4C2=O)cc1 (stereo partly drawn)	0.76 (inactive)	-0.0479	0.816	-5.99 (inactive)	-0.632 (inactive)	-0.767 (inactive)
COCCCNC(=O)[C@]1(Cc2ccccc2N=[N+]=[N-])N=C(c2ccc(OCCCO)cc2)O[C@@H]1c1ccccc1CN=[N+]=[N-]	0.0423 (inactive)	0.758	-2.21	-0.242 (inactive)	-0.659 (inactive)	-0.443 (inactive)
COC(=O)[C@@]1(Cc2ccc(OC)cc2)[C@H]2c3cc(C(=O)N4CCCC4)n(C[C@H](O)CO)c3C[C@H]2CN1C(=O)c1ccccc1	0.883 (inactive)	-0.197	-1.17	-5.13 (inactive)	0.0578 (inactive)	-0.0868 (inactive)
CCCC[C@H]1OB(O)C[C@H]2C1=C(C)Cn1c(=O)n(-c3ccccc3)c(=O)n12	-0.0734 (inactive)	0.116	-2.15	-0.581 (inactive)	-0.705 (inactive)	-0.679 (inactive)
COCCOC(=O)N1C(=O)[C@@]2(c3cc(C#CC4=CCCCC4)ccc31)[C@H](C(=O)N1CCN(c3ncccn3)CC1)[C@H]1C(=O)O[C@H](c3ccccc3)[C@H](c3ccccc3)N1[C@@H]2c1ccc(OCCO)cc1	0.499 (inactive)	0.463	-2.08	1.96 (inactive)	0.0924 (inactive)	0.501 (inactive)
C[N+](C)(C)CCCC[C@@H]1NC(=O)[C@H]2C[C@@H](C(=O)O)[C@@H](c3cccc(OCCO)c3)N2C1=O	3.68 (inactive)	0.809	-0.255	-0.304 (inactive)	0.336 (inactive)	0.213 (inactive)

Reference: PubChem BioAssay
